Calls of active or inactive are those of the source. Unless noted, no rule for the calls is given here.
Experiments:
[1] = HepG2 liver cancer cell viability effects, profiling panel, resazurin fluorescence, 24 h, PK04 Diversity Set (AID 1172); conditions: higher = more signal; also: test concentration not given here
[2] = basal S. cerevisiae growth modulation, no modifier, primary screen, OD600, strain BY4716, 24 h, basal condition (AID 1173); conditions: OD600, 24 h, higher = more signal, called active from +8 up or from −8 down
[3] = MM1S myeloma cell viability, profiling panel, resazurin fluorescence, basal, 24 h, PK04 Diversity Set (AID 1174); conditions: higher = more signal, called active from +8 up or from −8 down;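 also: MM1S multiple myeloma cell line; test concentration not given here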
[4] = target: Dihydroorotate dehydrogenase (quinone), mitochondrial (Plasmodium falciparum (isolate 3D7)) (UniProt Q08210); assay: PfDHODH enzyme inhibitors, primary screen, biochemical, C-terminal His tag, absorbance 600 nm (AID 1175); conditions: DCIP absorbance 600 nm, higher = more signal, called active from +8 up or from −8 down;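 also: recombinant parasite enzyme with a five histidine tag at its C terminus; test concentration not given here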
[5] = P. aeruginosa biofilm formation inhibitors, primary screen, strain PAO1, LB-PBS medium, absorbance 600 nm (AID 1176); also: test concentration not given here; conditions: P. aeruginosa PAO1 growth/biofilm, A600, 12 h; higher = more signal
[6] = S. cerevisiae RM11-1a growth modifiers, primary screen, strain RM11-1a, OD600, basal, 24 h (AID 1177); conditions: OD600, 24 h, higher = more signal, called active from +8 up or from −8 down;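 also: cultures grown under basal conditions with no added stressor; test concentration not given here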
[7] = E. coli acrAB mutant growth effects, primary screen, E. coli filamentation inducers, strain DRC39, OD650, 24 h (AID 1178); conditions: higher = more signal, called active from +8 up or from −8 down;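 also: growth measured as culture turbidity by optical density at 650 nm; test concentration not given here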
[8] = E. coli acrAB mutant growth effects, primary screen, E. coli filamentation inducers, strain DRC39, OD650, 48 h (AID 1179);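 also: screen aims at cell division blockers that make cells filament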; conditions: E. coli DRC39 delta-acrAB growth, higher = more signal, called active from +8 up or from −8 down
[9] = RPMI8226 myeloma cell viability, profiling panel, resazurin fluorescence, basal, 24 h, PK04 Diversity Set (AID 1180); conditions: higher = more signal;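 also: RPMI8826 multiple myeloma cell line at 5000 cells per well; test concentration not given here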
[10] = target: E3 ubiquitin-protein ligase XIAP (Homo sapiens) (UniProt P98170); assay: XIAP binders, primary screen, biophysical, small-molecule microarray, fluorescence 635 nm (AID 1181); conditions: small-molecule microarray binding, higher = more signal;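 also: score merges 667 nm emission and signal to noise over triplicate slides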
Chain of E3 ubiquitin-protein ligase XIAP (Homo sapiens) (P98170 whole entry, looked up): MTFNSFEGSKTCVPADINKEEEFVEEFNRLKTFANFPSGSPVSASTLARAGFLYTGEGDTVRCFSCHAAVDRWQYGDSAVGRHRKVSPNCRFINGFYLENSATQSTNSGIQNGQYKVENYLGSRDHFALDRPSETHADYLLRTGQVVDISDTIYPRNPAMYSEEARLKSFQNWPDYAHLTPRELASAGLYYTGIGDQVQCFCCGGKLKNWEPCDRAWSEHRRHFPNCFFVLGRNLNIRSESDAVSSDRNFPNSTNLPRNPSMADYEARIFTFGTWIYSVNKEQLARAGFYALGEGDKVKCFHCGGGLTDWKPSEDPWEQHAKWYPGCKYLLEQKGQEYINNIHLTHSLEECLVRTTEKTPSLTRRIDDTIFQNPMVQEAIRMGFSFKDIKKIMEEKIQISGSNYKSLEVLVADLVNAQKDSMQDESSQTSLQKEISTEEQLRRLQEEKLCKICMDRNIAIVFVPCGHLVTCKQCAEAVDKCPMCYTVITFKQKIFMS

Chain of Dihydroorotate dehydrogenase (quinone), mitochondrial (Plasmodium falciparum (isolate 3D7)) (Q08210 whole entry, looked up): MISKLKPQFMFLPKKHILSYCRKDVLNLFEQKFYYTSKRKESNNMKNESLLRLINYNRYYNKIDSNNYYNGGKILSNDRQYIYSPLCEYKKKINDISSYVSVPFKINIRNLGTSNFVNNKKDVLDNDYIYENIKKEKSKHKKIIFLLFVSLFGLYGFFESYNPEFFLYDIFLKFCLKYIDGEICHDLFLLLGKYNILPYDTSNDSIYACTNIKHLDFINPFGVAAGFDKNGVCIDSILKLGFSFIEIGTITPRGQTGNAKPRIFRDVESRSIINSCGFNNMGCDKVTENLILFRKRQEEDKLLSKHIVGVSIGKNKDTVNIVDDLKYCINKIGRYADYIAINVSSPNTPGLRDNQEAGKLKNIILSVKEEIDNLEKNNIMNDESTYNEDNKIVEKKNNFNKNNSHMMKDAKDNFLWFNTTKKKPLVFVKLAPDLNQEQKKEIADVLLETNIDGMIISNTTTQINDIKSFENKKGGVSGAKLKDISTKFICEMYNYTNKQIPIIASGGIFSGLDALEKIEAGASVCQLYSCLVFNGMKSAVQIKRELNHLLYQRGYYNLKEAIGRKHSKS

Row | SMILES | z-score [1] | z-score [2] | z-score [3] | composite z-score [4] | z-score [5] | z-score [6] | z-score [7] | z-score [8] | z-score [9] | composite z-score [10]
1 | CO[C@H]1COC(=O)[C@@H]2CCCN2C(=O)[C@@H](C)COC(=O)CC=C[C@@H]1C | 0.264 | -0.0361 (inactive) | 0.285 (inactive) | -1.95 (inactive) | -0.725 (inactive) | 0.023 (inactive) | 0.488 (inactive) | 0.362 (inactive) | 0.0409 | 0.285
2 | COCC1=C2[C@@H](CCc3ccccc3)OB(O)C[C@@H]2n2c(=O)n(-c3ccccc3)c(=O)n2C1 | 0.0883 | -1.24 (inactive) | -0.177 (inactive) | 0.653 (inactive) | 0.248 (inactive) | -0.352 (inactive) | 0.969 (inactive) | 0.545 (inactive) | 0.0549 | 0.698
3 | COC(=O)[C@H](C)NC(=O)CCC1CC(OC(=O)NCc2cccc3ccccc23)CC2(CCCC(COC(=O)NCC3CCCCC3)O2)O1 (stereo not given in full) | 1.14 | -0.201 (inactive) | 0.486 (inactive) | -0.533 (inactive) | -0.127 (inactive) | 0.617 (inactive) | 0.0476 (inactive) | -0.399 (inactive) | 1.23 | -0.02
4 | Cn1cccc1C(O)C1C=CC2C(=O)NC(=O)C2N1Nc1ccccn1 (stereo not given) | -1.49 | 0.784 (inactive) | -1.28 (inactive) | 1.21 (inactive) | 0.543 (inactive) | -0.0064 (inactive) | -0.512 (inactive) | -0.204 (inactive) | -0.868 | 0.203
5 | CO[C@@H]1COC(=O)CCC[C@@H](C)[C@H](OC)COC(=O)CCC[C@H]1C | 0.733 | 1.47 (inactive) | 0.367 (inactive) | -0.0732 (inactive) | -0.667 (inactive) | 1.6 (inactive) | 0.265 (inactive) | -0.65 (inactive) | 0.276 | -0.256
6 | CC(C)(C)N1CC=CC23O[C@@H]4C=CCCOC(=O)C4[C@H]2C(=O)N(CCCCCO)[C@@H]3C1=O (stereo not given in full) | -0.214 | -0.312 (inactive) | 0.287 (inactive) | -0.16 (inactive) | -0.36 (inactive) | 0.449 (inactive) | 0.251 (inactive) | 0.762 (inactive) | 0.384 | 0.329
7 | Cc1ccc(S[C@]2(C(=O)O)CC(=O)N(Cc3ccccc3)[C@@H]2c2ccc(CO)cc2I)cc1 | -0.201 | -3.44 (inactive) | -2.14 (inactive) | -0.975 (inactive) | 0.649 (inactive) | -1.44 (inactive) | -0.256 (inactive) | -0.246 (inactive) | -1.26 | -0.287
8 | COc1ccc([Si](C)(C)[C@H]2[C@H](CCO)O[C@@]3(C(=O)N(Cc4cccc(NC(=O)[C@H](C)O)c4)c4ccccc43)[C@@H]2C)cc1 | -5.76 | -0.321 (inactive) | -9.08 (active) | 1.35 (inactive) | 1.19 (inactive) | 4.03 (inactive) | 1.7 (inactive) | 1.14 (inactive) | -6.16 | 0.131
9 | COCCCNC(=O)[C@]1(CCC(=O)OC(C)(C)C)N=C(c2ccc(OCCCO)cc2)O[C@@H]1c1ccccc1N=[N+]=[N-] | 1.18 | -0.334 (inactive) | -0.637 (inactive) | 0.08 (inactive) | 0.149 (inactive) | 0.149 (inactive) | 0.615 (inactive) | 0.0528 (inactive) | -0.128 | 0.121
10 | CC(=O)OC[C@H]1O[C@H](CCON=C(C)CCN2CCc3nc(-c4ccccc4)c(-c4ccccc4)cc3C2)C=C[C@@H]1OC(C)=O | 0.0962 | -0.0567 (inactive) | -0.91 (inactive) | -0.439 (inactive) | 0.441 (inactive) | -0.64 (inactive) | 0.304 (inactive) | -0.545 (inactive) | 0.28 | 0.275
11 | COCCCNC(=O)[C@@]1(C)c2ccccc2C(=O)N(Cc2ccc(OC(F)(F)F)cc2)[C@H]1c1ccc(CO)cc1 | -0.576 | -0.0763 (inactive) | -0.741 (inactive) | -0.617 (inactive) | 0.431 (inactive) | -0.419 (inactive) | 0.434 (inactive) | 1.17 (inactive) | -0.661 | -0.148
12 | Cc1cc2c(c(=O)o1)[C@H](O)[C@H]1O[C@H]1C2=O | 0.145 | -2 (inactive) | -1.19 (inactive) | 0.44 (inactive) | -0.282 (inactive) | -0.627 (inactive) | -0.973 (inactive) | -0.662 (inactive) | -0.764 | -0.176
13 | O=C1[C@H]2[C@H]3[C@H](O)[C@H](O)CC(=NOCc4ccccc4)[C@H]3CC[C@H]2C(=O)N1C[C@@H]1CCCO1 | 0.648 | 0.243 (inactive) | 0.18 (inactive) | -0.279 (inactive) | 0.696 (inactive) | -0.485 (inactive) | -0.359 (inactive) | -0.103 (inactive) | -0.323 | -0.0773
14 | C/C=C\[C@@H](NCc1ccccc1Br)[C@@H](O)Cc1ccccc1 | -0.391 | -9.3 (active) | -0.393 (inactive) | -2.11 (inactive) | -1.61 (inactive) | -0.572 (inactive) | -0.179 (inactive) | -1.18 (inactive) | -0.645 | 0.0785
15 | Cn1c(=O)n2n(c1=O)[C@H]1[C@H](O)[C@@H]3O[C@@H]3C(=NOC[C@@H](O)COCc3ccco3)[C@H]1CC2 | -0.31 | -0.419 (inactive) | -0.877 (inactive) | 0.0599 (inactive) | 0.823 (inactive) | -0.17 (inactive) | -0.157 (inactive) | 0.317 (inactive) | -0.378 | -0.0382
16 | COC(=O)CC=C[C@H](C)[C@H](CO)NS(=O)(=O)c1ccc(C)cc1 | -0.502 | -0.342 (inactive) | -0.701 (inactive) | 0.0702 (inactive) | 1.09 (inactive) | -0.513 (inactive) | -0.586 (inactive) | -0.6 (inactive) | 0.139 | -0.123
17 | CN(C)c1ccc(C(O)C2C=CC3C(=O)N(c4ccccc4)C(=O)C3N2Nc2ccccc2F)cc1 (stereo not given) | -0.268 | -1.77 (inactive) | -0.234 (inactive) | 1.03 (inactive) | 0.657 (inactive) | 0.545 (inactive) | -0.853 (inactive) | -1.08 (inactive) | -1.02 | 0.24
18 | COc1ccc(OC[C@H]2Cc3c(-c4ccccc4)nc4c(c3CO2)CN(CCOc2ccccc2)CC4)cc1 | -0.376 | -2.37 (inactive) | -0.0593 (inactive) | -3.16 (inactive) | -0.765 (inactive) | -0.314 (inactive) | -1.17 (inactive) | -0.458 (inactive) | 0.578 | -0.111
19 | COc1ccc(O[C@H]2C=C[C@@H](c3ccccc3)O[C@@H]2COC(=O)CCC(C)=NOC(C)CN2CCCCc3nc(C)c(C)cc32)cc1 (stereo not given in full) | 0.957 | 0.756 (inactive) | 1.1 (inactive) | 0.0159 (inactive) | -0.279 (inactive) | 0.181 (inactive) | 0.825 (inactive) | 0.42 (inactive) | 0.948 | 0.533
20 | CC(CCN1CCc2nc(-c3ccccc3)c(-c3ccccc3)cc2C1)=NO[C@H](C)c1cn([C@@H]2COC[C@H]2O)nn1 | -0.233 | -0.799 (inactive) | -0.869 (inactive) | -0.0119 (inactive) | 0.408 (inactive) | -0.462 (inactive) | 0.532 (inactive) | 0.705 (inactive) | -0.639 | 0.063
21 | COCCOC(=O)N1C(=O)[C@@]2(c3cc(C#CCNC(N)=O)ccc31)[C@H](c1ccc(O)cc1)N1[C@H](c3ccccc3)[C@H](c3ccccc3)OC(=O)[C@H]1[C@@H]2C(=O)N1CCCCCCC1 | -0.0455 | 1.01 (inactive) | -0.172 (inactive) | 0.0489 (inactive) | 0.553 (inactive) | 0.517 (inactive) | 0.474 (inactive) | -0.188 (inactive) | -0.336 | -0.212
22 | O=C1[C@H]2[C@H]3[C@H](O)[C@H](O)CC(=NOC[C@@H](O)COCc4ccco4)[C@H]3CC[C@H]2C(=O)N1C1CCCCC1 | 0.0194 | -0.563 (inactive) | -0.304 (inactive) | -2.13 (inactive) | 0.188 (inactive) | -0.479 (inactive) | 0.426 (inactive) | -0.0377 (inactive) | -0.263 | 0.116
23 | CC(C)CON=C1[C@H]2CCn3c(=O)n(-c4ccccc4)c(=O)n3[C@H]2[C@H](O)[C@@H]2O[C@H]12 | -0.771 | -0.813 (inactive) | -1.21 (inactive) | -0.422 (inactive) | -0.225 (inactive) | 0.0254 (inactive) | 0.276 (inactive) | 0.596 (inactive) | -0.822 | -0.032
24 | CCCC[C@H]1OB(O)C[C@H]2C1=C(C)C[C@H]1C(=O)N(C)C(=O)[C@H]12 | -0.539 | -2.09 (inactive) | -0.596 (inactive) | -0.829 (inactive) | 0.4 (inactive) | -0.776 (inactive) | 0.506 (inactive) | 0.499 (inactive) | -0.466 | -0.256

Reference: PubChem BioAssay
